This is a sample that favours compounds with a hit; in the whole collection about 2.2% have one here.
BaF3 tox = reduces parental Ba/F3 cell viability, JAK2V617F counter-screen; CellTiter-Glo ATP luminescence; inhibition, % at 5.6 µM; actives 1.1% (n = 220,000); AID 1486;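 active = inhibition above a per-campaign cutoff, the mean inhibition of all tested compounds plus 3 SD, cut at about 27% in these data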;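 note: 0% = DMSO wells and 100% = JAK Inhibitor I control wells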
Ba/F3 V617F tox = lowers viability of Ba/F3 cells expressing EpoR and JAK2V617F; AID 1446; actives 1.1% (n = 220,000); ATP luminescence; inhibition, % at 5.6 µM;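 active = inhibition above the campaign mean plus 3 SD over all tested compounds, cut at about 24% in these data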;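 note: cytokine-independent growth of Ba/F3 cells driven by EpoR plus mutant JAK2; 0% = DMSO-treated cells and 100% = JAK inhibitor I control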
KLF5 inh = suppresses KLF5 promoter-driven expression; inhibition, % at 5 µM; actives 0.23% (n = 290,000); DLD-1 KLF5 promoter-luciferase reporter, luminescence;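 active = inhibition above a per-plate limit of that plate's mean compound inhibition plus 3 SD, cut at about 60% in these data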;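 note: 0% = DMSO wells and 100% = LY294002 at 200 µM; higher means less KLF5 promoter-driven luciferase light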
aSyn 5UTR inh = MLPCN primary screen, SNCA 5' untranslated region; alpha-synuclein 5'UTR reporter, inhibitor activity; inhibition, % (tested at 7.5 µM); actives 0.82% (n = 300,000); in the data active = inhibition above about 60%;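 note: H4 neuroglioblastoma cells stably carrying SNCA 5'UTR luciferase fusion; 0% = DMSO wells and 100% = positive control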
APP 5UTR inh = APP translation inhibition | SH-SY5Y APP 5'UTR-luciferase reporter, luminescence | inhibition, % at 2 µM | actives 0.82% (n = 190,000) | AID 1285;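 active = inhibition above a set limit, derived from the sample mean plus 3 SD, cut at about 45% in these data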
IEC-6 tox = IEC-6 cytotoxicity, counter-screen for KLF5 inhibitors; luminescence viability; inhibition, % at 5 µM; actives 0.78% (n = 290,000); in the data active = inhibition above about 22%;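 note: 0% = plate median of test compound wells and 100% = cytotoxic reference compound wells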
Numbers without * were called inactive; x = not tested or not shown.

SMILES	BaF3 tox	Ba/F3 V617F tox	KLF5 inh	aSyn 5UTR inh	APP 5UTR inh	IEC-6 tox
CC1CCN(C(=O)CSc2nnc(CNC(=O)c3c(F)cccc3F)o2)CC1	x	x	-30	-12	x	-8
Cc1cc(SCC(=O)Nc2cccc(S(=O)(=O)N3CCOCC3)c2)nc2ccccc12	1	0	-18	3	12	-3
Cc1cc2cc(CN(Cc3ccco3)S(=O)(=O)c3c(C)ccc4nsnc34)c(=O)[nH]c2cc1C	5	-1	-13	89*	4	-1
Clc1ccc(Nc2ncnc3ccc(Br)cc23)cc1	11	5	8	-30	10	26*
CCOC(=O)Cn1nc(C)c([N+](=O)[O-])c1C	8	-2	-46	-8	-6	-6
COc1ccc(NS(=O)(=O)c2ccc(Oc3ncccn3)cc2)cc1	5	3	2	3	17	4
O=C(COC(=O)CN1C(=O)c2ccccc2C1=O)Nc1ccc(S(=O)(=O)N2CCCC2)cc1	2	-2	-19	-11	50*	1
C/C(=N\NC(=O)c1cc(-c2cccnc2)nc2ccccc12)c1ccc(O)cc1O	5	-1	3	105*	66*	3
NC(=O)c1sc2nc3c(c(-c4cccs4)c2c1N)CCCC3	0	-1	-2	45	46*	-10
O=C1NC(N2CCOCC2)=N/C1=C/c1ccc2c(c1)OCO2	1	4	-23	-8	0	19
CCCCCCCOC(=O)c1nc(Cl)c(Cl)c(N)c1Cl	5	-3	-3	-6	-22	-7
Cc1nnc(NC(=O)CSc2nnc3c(n2)[nH]c2ccc(Br)cc23)s1	x	x	6	18	x	-2
CNc1cc(CSC)nc(SCc2ccc(Cl)cc2Cl)n1	1	-1	-4	49	-1	-1
CN(CC(=O)Oc1ccc(-c2nnco2)cc1)S(=O)(=O)c1ccc(F)cc1	x	x	x	6	x	x
CC[N+](C)(CC)CC(=O)OCC1C(C)C=C(C)CC1C (stereo not drawn)	34*	27*	2	-10	x	2
CCOC(=O)c1cnc(-n2nc(C)cc2C)nc1NNc1cc(-c2ccccc2)nc(C)n1	6	1	-17	93*	56*	4
CCCCCC(=O)NC(=S)Nc1ccccc1C(=O)OC	5	-1	-37	-3	72*	0
CC12CCC(=O)N1C(C(=O)OCC(=O)Nc1ccc(Cl)c(Cl)c1)CS2 (stereo not drawn)	8	5	-14	-13	0	5
O=C(NC1CCc2ccccc21)c1cc(COc2c(F)cccc2F)on1 (stereo not drawn)	3	2	-24	3	x	8
O=C1c2ccccc2C(=O)N1CC1=NCCc2ccccc21	42*	15	-38	-29	15	0
COc1ccc(CNC(=O)C2CC(c3ccccc3C(F)(F)F)=NO2)cc1 (stereo not drawn)	x	x	x	10	x	x
CCOC(=O)COc1ccc(S(=O)(=O)Nc2cccc(SC)c2)cc1	2	0	-1	11	69*	1
Cc1ccc(CNC(=O)CCC2CCCN(Cc3cc4ccccc4o3)C2)o1 (stereo not drawn)	6	1	-20	-7	x	-4
COc1ccc(CNC(=O)Cn2nnc3ccccc3c2=O)cc1	0	-1	-16	-1	x	2
COc1ccc(/C=C/c2ccc3c(Br)ccc(O)c3n2)cc1	x	x	-95	-151	x	6
SMILES	BaF3 tox	Ba/F3 V617F tox	KLF5 inh	aSyn 5UTR inh	APP 5UTR inh	IEC-6 tox
Oc1c(N=NC(=S)Nc2ccccc2F)c2ccccc2n1Cc1ccccc1	2	-1	2	72*	18	-10
Cc1csc(=O)n1CC(=O)OCC(=O)Nc1ccc(Cl)cc1F	x	x	x	-3	x	x
CN1CCN(c2ccc([N+](=O)[O-])cc2C(=O)c2ccc(Br)cc2)CC1	2	-2	-4	67*	69*	6
CN(CC1COc2ccccc2O1)C(=S)Nc1ccccc1 (stereo not drawn)	28*	2	-24	-20	-8	1
COc1ccc(NC(=O)CCC(=O)Nc2nnc(C3CCCCC3)s2)c(OC)c1	x	x	-7	14	x	0
Cc1cc(C)cc(Cn2ncc(Cl)c(Cl)c2=O)c1	3	-2	-6	35	58*	-4
COc1ccc(C(=O)NC(=S)NNC(=O)c2ccc3ccccc3n2)cc1	1	6	-20	73*	x	4
